Test in all cases: NCI-60 one-dose screen, 48 h (100 = growth as untreated, 0 = no growth, -100 = all killed)
One assay has as its system HOP-92 NSCLC. The following applies: 10 µM unless noted.
The next assay relates to A549/ATCC NSCLC. The following applies: 10 µM unless noted.
The subject of a further assay is COLO 205 colon. The following applies: 10 µM.
In a further assay the test system is SNB-75 CNS. The following applies: 10 µM unless noted.
Another assay relates to PC-3 prostate. As to conditions: 10 µM unless noted.
The test system of another assay is SK-MEL-28 melanoma. As to conditions: 10 µM unless noted.
Another assay has as its system EKVX NSCLC. The following applies: 10 µM unless noted.
The test system of a further assay is CCRF-CEM leukemia. As to conditions: 10 µM unless noted.
The next assay relates to SR leukemia. As to conditions: 10 µM.
The next assay deals with RPMI-8226 leukemia. As to conditions: 10 µM unless noted.
For the next assay, the system named is OVCAR-5 ovarian. The following applies: 10 µM unless noted.
For the next assay, the system named is IGROV1 ovarian. As to conditions: 10 µM.
For another assay, the system named is OVCAR-3 ovarian. As to conditions: 10 µM unless noted.
A further assay deals with HS 578T breast. The following applies: 10 µM unless noted.
Another assay concerns MCF7 breast. As to conditions: 10 µM unless noted.
For the next assay, the system named is HT29 colon. The following applies: 10 µM unless noted.
Another assay relates to SK-MEL-5 melanoma. As to conditions: 10 µM unless noted.
The test system of the next assay is CAKI-1 renal. The following applies: 10 µM unless noted.
The next assay has as its system NCI-H522 lung. The following applies: 10 µM unless noted.

Compounds without any hit were thinned out: in the full panel of roughly 83,000, 20% have a hit.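 Growth was measured after 48 h exposure to one concentration of compound in 96-well plates. Values under 10 count as active.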 Values without a mark were called inactive. Calls of active or inactive are those of the source.

For the molecule `O=C(CC1(O)C(=O)Nc2ccc(F)cc21)c1ccc(C(=O)NCC2CCC3(CC2)OOC2(CCCCC2)OO3)cc1` (stereo unspecified), the growth is -65.3% (active) in the assay on HOP-92 NSCLC; -66.5% (active) in the assay with A549/ATCC NSCLC; 33.7% with COLO 205 colon; 69.8% in the assay on SNB-75 CNS; 44.2% in the assay with PC-3 prostate; 78.5% in the assay on SK-MEL-28 melanoma. Also, the growth in the assay on EKVX NSCLC is -29.9% (active); in the assay with CCRF-CEM leukemia, -32.1% (active); in the assay on SR leukemia, -43.2% (active); in the assay on RPMI-8226 leukemia, 12.7%; with OVCAR-5 ovarian it was 87.3%; with IGROV1 ovarian, 3.82% (active). The growth was -50.1% (active) with OVCAR-3 ovarian, 73.8% in the assay on HS 578T breast and 60.9% in the assay on MCF7 breast.

Consider `Nc1cccc2c1Oc1ccccc1O2`, for which the growth in the assay on HOP-92 NSCLC was 80.3%; with A549/ATCC NSCLC, 97%; in the assay on COLO 205 colon, 134%; with HT29 colon, 119%; with SNB-75 CNS, 133%; in the assay on PC-3 prostate it was 84.9%. Further, the growth is 86% with SK-MEL-5 melanoma; 99.7% in the assay with EKVX NSCLC; 88% in the assay on CAKI-1 renal; 87.7% with CCRF-CEM leukemia; 102% in the assay on SR leukemia; 98.3% with OVCAR-5 ovarian. Also, the growth with IGROV1 ovarian was 2.63% (active); in the assay with OVCAR-3 ovarian, 103%; in the assay on HS 578T breast, 112%; in the assay on MCF7 breast, 137%.

Consider `O=C1NC(=O)C(=Cc2cn(Cc3ccccc3)c3ccccc23)C(=O)N1`, for which the growth is 79.3% with HOP-92 NSCLC; 102% in the assay with NCI-H522 lung; 18.3% in the assay with COLO 205 colon; 105% with HT29 colon; 77.6% in the assay on SNB-75 CNS; 84.2% in the assay on PC-3 prostate. Moreover, the growth in the assay with SK-MEL-28 melanoma is 98%; with EKVX NSCLC, 63.7%; with CCRF-CEM leukemia, 98.1%; in the assay on SR leukemia, 71.4%; in the assay with RPMI-8226 leukemia, 75.7%; with OVCAR-5 ovarian, 18.4%. The growth is -26.7% (active) in the assay with IGROV1 ovarian, 72.6% in the assay with OVCAR-3 ovarian, 78% in the assay on HS 578T breast and 85.9% with MCF7 breast.

As for `CCCCCCCCCCOc1ccc(C(=O)Oc2ccc(CSP3(=O)OCC4OC(n5ccc(=O)[nH]c5=O)C(F)C4OP(=O)(O)OCC4OC(n5cnc6c(N)ncnc65)C(F)C4O3)cc2)cc1` (stereo unspecified), the growth is 85.4% in the assay on HOP-92 NSCLC; 71.1% in the assay on NCI-H522 lung; 85.9% in the assay on A549/ATCC NSCLC; 79.3% with HT29 colon; 102% in the assay with SNB-75 CNS; 103% with PC-3 prostate. The growth is 111% in the assay on SK-MEL-5 melanoma; 113% in the assay on SK-MEL-28 melanoma; 111% in the assay with EKVX NSCLC; 87.1% in the assay with CCRF-CEM leukemia; 25.4% with SR leukemia; 82.6% with RPMI-8226 leukemia. Moreover, the growth in the assay with OVCAR-5 ovarian was 116%; in the assay on IGROV1 ovarian, 95.3%; in the assay with OVCAR-3 ovarian, 97.6%; in the assay with HS 578T breast, 111%; in the assay with MCF7 breast it was 95.5%.

For `CC(=O)N(C)C1=Nc2ccc(Cl)cc2C(c2ccccc2)=[N+]([O-])C1`, the growth with HOP-92 NSCLC is 92.5%; in the assay on A549/ATCC NSCLC, 106%; in the assay on COLO 205 colon it was 105%; with HT29 colon, 104%; with SNB-75 CNS it was 95.9%; in the assay on PC-3 prostate it was 91%. Also, the growth in the assay on SK-MEL-5 melanoma was 105%; in the assay on SK-MEL-28 melanoma, 124%; in the assay on EKVX NSCLC it was 115%; in the assay with CAKI-1 renal it was 99.8%; in the assay with CCRF-CEM leukemia, 125%; in the assay on SR leukemia, 86.1%. Also, the growth is 113% in the assay on RPMI-8226 leukemia; 102% in the assay on OVCAR-5 ovarian; 106% in the assay with IGROV1 ovarian; 117% with OVCAR-3 ovarian; 111% in the assay with HS 578T breast; 104% in the assay on MCF7 breast.

In the case of `OC1(c2ccccc2F)c2ccccc2C2=NCCN21` (stereo unspecified), the growth in the assay on HOP-92 NSCLC is 78.9%; with A549/ATCC NSCLC, 114%; in the assay on COLO 205 colon it was 101%; with HT29 colon, 105%; with SNB-75 CNS, 104%; in the assay with EKVX NSCLC, 97.8%. Further, the growth is 64.4% in the assay on CAKI-1 renal; 93% in the assay on CCRF-CEM leukemia; 90.9% in the assay with SR leukemia; 107% in the assay with RPMI-8226 leukemia; 98.6% in the assay on OVCAR-5 ovarian; 79.4% in the assay on IGROV1 ovarian. For the same molecule, the values for the growth with OVCAR-3 ovarian and with MCF7 breast were 87.9% and 103%, respectively.

In the case of `COc1ccccc1N1CCN(CCc2c[nH]c3cc4c(cc23)OCO4)CC1`, the growth was -8.6% (active) in the assay with HOP-92 NSCLC; 72% in the assay with NCI-H522 lung; 74.7% in the assay with COLO 205 colon; 44.2% in the assay on HT29 colon; 91.6% with SNB-75 CNS; 58.4% with PC-3 prostate. The growth was 74.8% with SK-MEL-5 melanoma; 94.2% in the assay on SK-MEL-28 melanoma; 77.7% in the assay on EKVX NSCLC; 75.5% in the assay with CAKI-1 renal; 75.4% with CCRF-CEM leukemia; 47.1% in the assay on RPMI-8226 leukemia. Further, the growth in the assay on OVCAR-5 ovarian is 60.2%; in the assay on IGROV1 ovarian it was -33.9% (active); with OVCAR-3 ovarian, 91.2%; in the assay on HS 578T breast, 69.5%; with MCF7 breast it was 78.7%.

As for `Oc1ccc(O)c2c1C1(Cl)C(Cl)=C(Cl)C2(Cl)C1(Cl)Cl`, the growth is 12% in the assay on HOP-92 NSCLC; 46.1% with A549/ATCC NSCLC; 72% in the assay with COLO 205 colon; 42.4% with PC-3 prostate; 67.9% in the assay on SK-MEL-28 melanoma; 34.3% in the assay with EKVX NSCLC. Besides, the growth with CAKI-1 renal is 34.6%; in the assay with SR leukemia, 34.9%; with RPMI-8226 leukemia, 64%; with OVCAR-5 ovarian it was 70.1%; in the assay with IGROV1 ovarian, 38.3%; with OVCAR-3 ovarian, 40.4%. In addition, the growth in the assay with MCF7 breast is 38.9%.

For the molecule `COC(=O)C[Se]C(=O)c1ccccc1OC(C)=O`, the growth in the assay with HOP-92 NSCLC was 93.3%; in the assay on A549/ATCC NSCLC, 33.7%; in the assay with COLO 205 colon it was 46.7%; with HT29 colon it was 33.2%; in the assay on SK-MEL-5 melanoma, 90.6%; in the assay with SK-MEL-28 melanoma, 84.1%. Also, the growth with EKVX NSCLC is 31.4%; with CAKI-1 renal, 87.8%; with CCRF-CEM leukemia, 76.6%; in the assay on SR leukemia, 20.7%; in the assay with RPMI-8226 leukemia, 96%; in the assay with OVCAR-5 ovarian it was 38.6%. In addition, the growth is 52% in the assay with IGROV1 ovarian, 66.1% in the assay on HS 578T breast and 65.5% in the assay with MCF7 breast.
